Measurements taken from PubChem BioAssay.
Active and inactive are the calls of the source.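 How the source made its calls, unless noted: active means inhibition at or above 50% at 10 µM; inactive means inhibition below 50%.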

How the values were obtained:
[1] = inhibitors of TNFa-induced NFkB p65 translocation, primary screen, imaging, HUVEC, MLSMR starter and 10KST1 sets (AID 438;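 active means inhibition above 20% together with a positive visual image hit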;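 further: compound added about 3h40 before a 20 min TNFalpha stimulation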;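 on inhibition: signal is the nuclear over cytoplasmic p65 intensity ratio per well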); conditions: HUVEC TNFa-induced p65 nuclear translocation; cell count: measured here: nuclei count (cytotoxicity indicator), at 2.08 µM; inhibition: at 2 µM, stronger effect = higher value, 0% TNFa-plus-vehicle, 100% no-TNFa wells
[2] = reduction of polyQ htt aggregates in cells – imaging, exon1htt(103Q)mCFP cells, high-content imaging, primary screen (AID 483;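 active means visual image review flags a hit and inhibition of aggregation exceeds 20%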;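 further: compound exposure lasted 3 days before fixation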;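 on nuclei count: percent of the per-plate median nuclei count of sample wells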); conditions: exon1htt(103Q)mCFP cell line, aggregate imaging, at 2 µM; inhibition of aggregation: stronger effect = higher value; nuclei count: measured here: cell count, toxicity
[3] = endothelial E-selectin expression blockers – imaging, HUVEC, immunofluorescence, MLSMR starter and 10KST1 sets, primary screen (AID 487;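 active means visually confirmed hit in the image check and inhibition above 20%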;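 on inhibition: signal is fraction of cell area covered by stained E-selectin grains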;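 on nuclei count: 100% = median nuclei count of all wells on the same plate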); conditions: HUVEC TNFalpha-induced E-selectin immunofluorescence imaging, at 2 µM; inhibition: stronger effect = higher value; nuclei count: measured here: cell number, toxicity
[4] = molecular target: Voltage-gated potassium channel subunit beta-2 (Rattus norvegicus) (UniProt P62483); assay: inhibitors of rat Kvbeta2 reductase activity – biochemical, NADPH fluorescence, primary screen (AID 622;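 active means fluorescence slope higher than the sample average by over 3 SD, cut at about -0.22 in these data, passing the limit was not always enough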;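 further: slope of raw intensity against log time taken from 70 to 1610 s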); conditions: recombinant KvBeta, 4-cyanobenzaldehyde reduction, at 10 µM, stronger effect = higher value
[5] = molecular target: Voltage-gated potassium channel subunit beta-2 (Rattus norvegicus) (UniProt P62483); assay: enhancers of rat Kvbeta2 NADPH turnover – biochemical, NADPH fluorescence, primary screen (AID 623;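 active means NADPH fluorescence slope more negative than the mean of all samples by about 3 SD, 99.7% confidence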;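 further: fluorescence intensity change per second fitted from 20 to 320 s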); conditions: Recombinant KvBeta, NADPH fluorescence decrease slope, 10 min; at 10 µM; stronger effect = lower value
[6] = molecular target: Alpha-2C adrenergic receptor (Homo sapiens) (UniProt P18825); assay: compounds altering alpha2C-coupled GIRK flux – cell-based, HEK293 alpha2C/GIRK1/2, thallium flux, primary screen (AID 624;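 active means fluorescence slope after compound addition differing from the mean of all screened samples at 99.7% confidence, in either direction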;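 further: slope of fluorescence ratio to pre-addition baseline per second over 15 to 24 s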); conditions: thallium flux BTC fluorescence, at 10 µM, actives lie on both sides
[7] = blockers of RIG-like receptor reporter activation – cell-based, Sendai virus stimulus, luciferase, 10K MLSCN set, TLR/RLR signaling modifier project, primary screen (AID 602276); conditions: HEK293 RL24 IRF3 luciferase reporter, at 10 µM, stronger effect = higher value;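 further: firefly luciferase from ISG56 promoter only with Renilla not read in this screen; 0% = Sendai virus plus DMSO and 100% = medium plus DMSO without virus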
[8] = TLR3 IRF3 reporter activation blockers – cell-based, poly I:C stimulus, luciferase, 10K MLSCN set, primary screen (AID 602277;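 active means inhibition of the reporter signal at or above 50%; inactive means inhibition below 50%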); conditions: HEK293-TLR3 RL24 IRF3 luciferase reporter, at 10 µM, stronger effect = higher value

Chain of Voltage-gated potassium channel subunit beta-2 (Rattus norvegicus) (P62483 whole entry, looked up): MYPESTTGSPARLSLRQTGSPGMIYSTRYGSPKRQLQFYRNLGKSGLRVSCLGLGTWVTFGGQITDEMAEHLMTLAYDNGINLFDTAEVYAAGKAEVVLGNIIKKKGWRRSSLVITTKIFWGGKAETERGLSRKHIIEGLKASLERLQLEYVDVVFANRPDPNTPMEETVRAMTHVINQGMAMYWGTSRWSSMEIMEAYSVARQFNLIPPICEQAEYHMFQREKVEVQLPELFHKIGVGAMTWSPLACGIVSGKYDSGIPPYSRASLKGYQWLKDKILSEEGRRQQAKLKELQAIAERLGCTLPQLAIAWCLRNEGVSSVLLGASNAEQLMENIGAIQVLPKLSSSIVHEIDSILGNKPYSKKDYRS
Chain of Alpha-2C adrenergic receptor (Homo sapiens) (P18825 whole entry, looked up): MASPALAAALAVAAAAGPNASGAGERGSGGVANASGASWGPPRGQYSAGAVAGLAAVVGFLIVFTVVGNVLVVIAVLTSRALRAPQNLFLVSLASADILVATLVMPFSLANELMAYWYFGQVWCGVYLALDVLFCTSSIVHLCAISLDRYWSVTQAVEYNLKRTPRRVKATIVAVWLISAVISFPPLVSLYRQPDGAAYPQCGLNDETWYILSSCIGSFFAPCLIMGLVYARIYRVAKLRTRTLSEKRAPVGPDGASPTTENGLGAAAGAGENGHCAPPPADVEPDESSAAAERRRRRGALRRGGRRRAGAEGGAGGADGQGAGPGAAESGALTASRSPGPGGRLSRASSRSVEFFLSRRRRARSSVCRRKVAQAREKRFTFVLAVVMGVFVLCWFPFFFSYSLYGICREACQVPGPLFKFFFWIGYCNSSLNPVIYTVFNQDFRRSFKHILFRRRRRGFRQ

Row | SMILES | cell count [1] | inhibition [1] | inhibition of aggregation [2] | nuclei count [2] [%] | inhibition [3] | nuclei count [3] [%] | fluorescence slope [4] | NADPH fluorescence slope [5] | slope [6] | inhibition [7] | inhibition [8]
1 | COc1ccccc1NC(=O)N(C1CCCC1)C1CCN(C(C)=O)CC1 | 830 | 18.5% (inactive) | -7% (inactive) | 98 | -61.6% (inactive) | 123 | -0.582 (inactive) | -3.7e-05 (inactive) | 0.00578 (inactive) | 12.4% (inactive) | 34.4% (inactive)
2 | NC(=O)CN1C(=O)C(O)(CC(=O)c2ccccc2O)c2ccccc21 (stereo not drawn) | 641 | -0.3% (inactive) | -4.7% (inactive) | 122 | -65.3% (inactive) | 133 | -0.395 (inactive) | -4.6e-05 (inactive) | 0.00547 (inactive) | 12.7% (inactive) | 38.5% (inactive)
3 | Cc1nc(C)c(C(=O)C2=C(O)C(=O)N(CCCn3ccnc3)C2c2ccccc2)s1 (stereo not drawn) | 481 | 4% (inactive) | 11.4% (inactive) | 89 | 39.5% (inactive) | 88.2 | -0.394 (inactive) | 1.3e-05 (inactive) | 0.00668 (inactive) | -7.2% (inactive) | -4.54% (inactive)
4 | CC(=O)c1cccc(NC(=O)N2CCCc3ccccc32)c1 | 334 | 2% (inactive) | -9.8% (inactive) | 95.3 | -43.9% (inactive) | 120 | -0.622 (inactive) | 3.7e-06 (inactive) | 0.00357 (inactive) | 9.66% (inactive) | -1.85% (inactive)
5 | CCCCC(CC)CNC(=O)C1CCCN(S(=O)(=O)c2cnc[nH]2)C1 (stereo not drawn) | 565 | 8.7% (inactive) | 2.1% (inactive) | 75.2 | 0.3% (inactive) | 104 | -0.491 (inactive) | -1.6e-05 (inactive) | 0.00613 (inactive) | 10.8% (inactive) | 15.8% (inactive)
6 | COc1ccc(C2c3sc(=O)[nH]c3SC3C4CCC(C4)C23)cc1 (stereo not drawn) | 573 | -7.6% (inactive) | -14% (inactive) | 93.8 | -69.5% (inactive) | 106 | -0.53 (inactive) | 3.9e-05 (inactive) | 0.00413 (inactive) | -5.3% (inactive) | 9.16% (inactive)
7 | CCCC(=O)Nc1cc(C)c(NC(=O)c2ccccn2)cn1 | 418 | 13.7% (inactive) | 19.4% (inactive) | 89.7 | -10.2% (inactive) | 110 | -0.606 (inactive) | -5.2e-05 (inactive) | 0.007 (inactive) | 4.7% (inactive) | 11.8% (inactive)
8 | CCOC(=O)CCCOC(=O)c1ccc(S(=O)(=O)N(C)C)cc1 | 374 | -12.5% (inactive) | 2.8% (inactive) | 67.5 | -8.8% (inactive) | 106 | -0.454 (inactive) | -4.3e-05 (inactive) | 0.00644 (inactive) | 0.818% (inactive) | 10.6% (inactive)
